Screen size: about 5,500 compounds; about 2,000 (36%) were called active. Not shown: some 18% with an inconclusive outcome. Rule as the data show it: active = normalized growth mostly below about 0.91 (no sharp cut-off); inconclusive = no clear call, values can overlap the other calls; inactive = mostly above about 0.92. This is one part of the list.
Assay: chemical genetic growth profiling, strain panel (AID 1159580);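 also: tested at 20 µM; growth read once vehicle control cultures reached saturation at 30 °C; 1 = growth at the plate median or of vehicle wells; lower values mean less growth of the strain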
Settings: growth OD

Measured: normalized growth

CC(C)CCCC(C)C1CCC2C3CC[C@H]4CCCC[C@]4(C)C3CC[C@]12C (some centres not stated)
inactive: S. cerevisiae deletion strains, locus YJR075W, strain HOC1, active compounds read low 0.965 | S. cerevisiae deletion strains, locus YKL009W, strain mrt4, active compounds read low 1.01 | S. cerevisiae deletion strains, locus YKL068W, active compounds read low 0.993 | S. cerevisiae deletion strains, locus YKL085W, strain MDH1 (second series), active compounds read low 1.02 | S. cerevisiae deletion strains, locus YKL085W, strain MDH1, active compounds read low 1.02 | S. cerevisiae deletion strains, locus YKL160W, strain elf1, active compounds read low 0.998 | S. cerevisiae deletion strains, locus YKL190W, strain CNB1, active compounds read low 0.98 | S. cerevisiae deletion strains, locus YKR001C, strain vps1, active compounds read low 0.996 | S. cerevisiae deletion strains, locus YKR026C, strain gcn3, active compounds read low 0.998 | S. cerevisiae deletion strains, locus YKR091W, strain srl3, active compounds read low 1.02 | S. cerevisiae deletion strains, locus YLL001W, strain dnm1, active compounds read low 1.02 | S. cerevisiae deletion strains, locus YLL026W, active compounds read low 1.02 | S. cerevisiae deletion strains, locus YLL041C, strain sdh2, active compounds read low 1.01 | S. cerevisiae deletion strains, locus YLR027C, strain aat2, active compounds read low 1.01 | S. cerevisiae deletion strains, locus YLR039C, strain RIC1, active compounds read low 0.951 | S. cerevisiae deletion strains, locus YLR058C, strain SHM2, active compounds read low 0.967 | S. cerevisiae deletion strains, locus YLR102C, strain apc9, active compounds read low 0.977 | S. cerevisiae deletion strains, locus YLR113W, strain HOG1, active compounds read low 1.03 | S. cerevisiae deletion strains, locus YLR221C, strain rsa3, active compounds read low 1.02 | S. cerevisiae deletion strains, locus YLR258W, strain gsy2, active compounds read low 1.02 | S. cerevisiae deletion strains, locus YLR262C, strain YPT6 (second series), active compounds read low 1.02 | S. cerevisiae deletion strains, locus YLR262C, strain YPT6, active compounds read low 0.945 | S. cerevisiae deletion strains, locus YLR268W, strain sec22, active compounds read low 0.966 | S. cerevisiae deletion strains, locus YLR320W, strain mms22, active compounds read low 1.02 | S. cerevisiae deletion strains, locus YLR330W, strain CHS5, active compounds read low 0.999 | S. cerevisiae deletion strains, locus YLR342W, strain FKS1 (second series), active compounds read low 1.04 | S. cerevisiae deletion strains, locus YLR342W, strain FKS1, active compounds read low 1.02 | S. cerevisiae deletion strains, locus YLR357W, strain rsc2, active compounds read low 1.04 | S. cerevisiae deletion strains, locus YLR370C, strain arc18, active compounds read low 1.02 | S. cerevisiae deletion strains, locus YLR371W, strain rom2, active compounds read low 0.998 | S. cerevisiae deletion strains, locus YLR384C, strain iki3, active compounds read low 1.02 | S. cerevisiae deletion strains, locus YLR418C, strain cdc73, active compounds read low 0.952 | S. cerevisiae deletion strains, locus YML016C, strain PPZ1, active compounds read low 0.986 | S. cerevisiae deletion strains, locus YML032C, strain rad52, active compounds read low 1 | S. cerevisiae deletion strains, locus YML120C, strain ndi1, active compounds read low 1.02 | S. cerevisiae deletion strains, locus YML124C, strain tub3, active compounds read low 1 | S. cerevisiae deletion strains, locus YMR058W, strain fet3, active compounds read low 1.01 | S. cerevisiae deletion strains, locus YMR078C, strain ctf18, active compounds read low 0.99 | S. cerevisiae deletion strains, locus YMR125W, strain sto1, active compounds read low 1.03 | S. cerevisiae deletion strains, locus YMR129W, active compounds read low 1.02 | S. cerevisiae deletion strains, locus YMR205C, strain PFK2, active compounds read low 1.04 | S. cerevisiae deletion strains, locus YMR223W, strain ubp8, active compounds read low 1 | S. cerevisiae deletion strains, locus YMR231W, strain pep5, active compounds read low 1.02 | S. cerevisiae deletion strains, locus YMR263W, strain SAP30, active compounds read low 0.949 | S. cerevisiae deletion strains, locus YMR307W, strain GAS1, active compounds read low 1.07 | S. cerevisiae deletion strains, locus YNL067W, strain RPL9B, active compounds read low 0.953 | S. cerevisiae deletion strains, locus YNL071W, strain lat1, active compounds read low 1.01 | S. cerevisiae deletion strains, locus YNL128W, strain TEP1, active compounds read low 0.941 | S. cerevisiae deletion strains, locus YNL153C, strain GIM3, active compounds read low 0.962 | S. cerevisiae deletion strains, locus YNL183C, strain NPR1, active compounds read low 0.922 | S. cerevisiae deletion strains, locus YNL209W, strain ssb2, active compounds read low 1.02 | S. cerevisiae deletion strains, locus YNL233W, strain BNI4, active compounds read low 0.983 | S. cerevisiae deletion strains, locus YNL248C, strain rpa49, active compounds read low 0.992 | S. cerevisiae deletion strains, locus YNL250W, strain rad50, active compounds read low 0.986 | S. cerevisiae deletion strains, locus YNL271C, strain bni1, active compounds read low 0.993 | S. cerevisiae deletion strains, locus YNL298W, strain CLA4, active compounds read low 0.998 | S. cerevisiae deletion strains, locus YNL307C, strain MCK1, active compounds read low 1.01 | S. cerevisiae deletion strains, locus YNL322C, strain KRE1 (second series), active compounds read low 1.02 | S. cerevisiae deletion strains, locus YNL322C, strain KRE1, active compounds read low 0.971 | S. cerevisiae deletion strains, locus YNR049C, strain mso1, active compounds read low 1.02 | S. cerevisiae deletion strains, locus YNR052C, strain pop2, active compounds read low 0.996 | S. cerevisiae deletion strains, locus YOL006C, strain TOP1, active compounds read low 0.935 | S. cerevisiae deletion strains, locus YOL012C, strain htz1 1.86 | S. cerevisiae deletion strains, locus YOL147C, strain pex11, active compounds read low 0.992 | S. cerevisiae deletion strains, locus YOR001W, strain rrp6, active compounds read low 0.993 | S. cerevisiae deletion strains, locus YOR061W, strain CKA2, active compounds read low 0.964 | S. cerevisiae deletion strains, locus YOR069W, strain VPS5, active compounds read low 1.01 | S. cerevisiae deletion strains, locus YOR070C, strain gyp1, active compounds read low 1.02 | S. cerevisiae deletion strains, locus YOR080W, strain dia2, active compounds read low 1.02 | S. cerevisiae deletion strains, locus YOR083W, strain WHI5, active compounds read low 0.991 | S. cerevisiae deletion strains, locus YOR106W, strain vam3, active compounds read low 1.01 | S. cerevisiae deletion strains, locus YOR136W, strain idh2, active compounds read low 1 | S. cerevisiae deletion strains, locus YOR144C, strain elg1, active compounds read low 0.981 | S. cerevisiae deletion strains, locus YOR184W, strain ser1, active compounds read low 1.01 | S. cerevisiae deletion strains, locus YOR231W, strain MKK1, active compounds read low 0.992 | S. cerevisiae deletion strains, locus YOR265W, strain rbl2, active compounds read low 1.02 | S. cerevisiae deletion strains, locus YOR270C, strain vph1, active compounds read low 1.03 | S. cerevisiae deletion strains, locus YOR290C, strain snf2, active compounds read low 0.984 | S. cerevisiae deletion strains, locus YOR316C, strain cot1, active compounds read low 0.981 | S. cerevisiae deletion strains, locus YPL051W, strain arl3, active compounds read low 0.997 | S. cerevisiae deletion strains, locus YPL055C, strain LGE1, active compounds read low 0.934 | S. cerevisiae deletion strains, locus YPL078C, strain atp4, active compounds read low 0.996 | S. cerevisiae deletion strains, locus YPL106C, strain sse1, active compounds read low 1.05 | S. cerevisiae deletion strains, locus YPL240C, strain hsp82, active compounds read low 1 | S. cerevisiae deletion strains, locus YPL241C, strain CIN2, active compounds read low 0.993 | S. cerevisiae deletion strains, locus YPL256C, strain CLN2, active compounds read low 0.978 | S. cerevisiae deletion strains, locus YPR119W, strain clb2, active compounds read low 0.999 | S. cerevisiae deletion strains, locus YPR141C, strain kar3, active compounds read low 0.966 | S. cerevisiae deletion strains, locus YPR163C, strain tif3, active compounds read low 1 | S. cerevisiae deletion strains, locus YPR167C, strain met16, active compounds read low 0.982 | S. cerevisiae deletion strains, strain wtn01, active compounds read low 0.982 | S. cerevisiae strains, strain wild type, active compounds read low 0.984

— PubChem BioAssay AID1159580 (chemical genetic matrix, 2015)
